# Laboratory results from PubChem BioAssay.
# Activity calls are given as the source filed them. Unless noted, the rule behind the calls is not given here.
# Assays:
# [1] = tested on: XIP peptide (Xip251-270) binding; test: small-molecule binders of XIP peptide, primary screen, biochemical, small-molecule microarray, fluorescence 635/667 nm, 0.1 µg/mL protein (AID 1182); settings: fluorescent protein binding, 635 nm, higher = more signal, called active from +8 up or from −8 down
# [2] = tested on: XIP peptide (Xip251-270); test: small-molecule binders of XIP peptide, primary screen, biochemical, small-molecule microarray, fluorescence 635/667 nm, 0.5 µg/mL protein (AID 1183); settings: small-molecule microarray binding, fluorescence 635 nm; higher = more signal
# [3] = Plasmodium falciparum growth inhibition, primary screen, strain 3D7, DAPI fluorescence, 100 nL (AID 1184);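 note: parasites grown inside human red blood cells in medium with human serum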; settings: P. falciparum 3D7 growth, 3 d, higher = more signal
# [4] = biological target: Homeobox protein Hox-A13 (Mus musculus) (UniProt Q62424); test: inhibitors of HoxA13-DNA binding, primary screen, biochemical, fluorescence polarization, labeled oligonucleotide (AID 1185); settings: 15 min, higher = more signal, called active from +8 up or from −8 down
# [5] = inhibitors of hydroxyurea-induced Chk1 phosphorylation, primary screen, imaging, HeLa, phospho-Chk1 antibody, percent positive cells (AID 1186); settings: hydroxyurea-induced phospho-Chk1 immunofluorescence imaging, higher = more signal
# [6] = inhibitors of hydroxyurea-induced Chk1 phosphorylation, primary screen, imaging, HeLa, phospho-Chk1 nuclear intensity (AID 1187); settings: hydroxyurea-induced phospho-Chk1 immunofluorescence imaging, higher = more signal
# Chain of Homeobox protein Hox-A13 (Mus musculus) (Q62424 whole entry, looked up): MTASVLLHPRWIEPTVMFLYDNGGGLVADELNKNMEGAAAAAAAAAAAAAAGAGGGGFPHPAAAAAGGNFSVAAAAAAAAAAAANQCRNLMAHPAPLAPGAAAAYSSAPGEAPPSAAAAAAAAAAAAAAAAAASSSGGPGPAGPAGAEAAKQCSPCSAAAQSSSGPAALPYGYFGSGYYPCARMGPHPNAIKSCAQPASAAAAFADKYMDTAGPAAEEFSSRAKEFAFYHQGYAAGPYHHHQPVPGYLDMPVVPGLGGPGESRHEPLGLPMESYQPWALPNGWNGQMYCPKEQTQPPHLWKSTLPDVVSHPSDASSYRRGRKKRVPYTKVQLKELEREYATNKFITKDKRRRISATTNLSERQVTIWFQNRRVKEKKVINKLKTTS
Compound,composite z-score [1],composite z-score [2],z-score [3],z-score [4],z-score [5],z-score [6]
COc1ccc(C#Cc2ccc3c(c2)[C@]2(C(=O)N3)[C@H](c3ccc(OCCO)cc3)N3[C@H](c4ccccc4)[C@H](c4ccccc4)OC(=O)[C@H]3[C@@H]2C(=O)N2CCc3cc(OC)c(OC)cc3C2)cc1,0.119 (inactive),0.659,-1.92,2.11 (inactive),-0.0018 (inactive),0.0006 (inactive)
NC(=O)[C@H]1[C@@H]2C(=O)O[C@@H](c3ccccc3)[C@@H](c3ccccc3)N2[C@@H](c2ccc(O)cc2)[C@]12C(=O)Nc1ccccc12,-0.367 (inactive),-0.764,0.428,-5.09 (inactive),-0.154 (inactive),-0.112 (inactive)
C=C[C@@H](OC)[C@H](OC(=O)Nc1ccc(OC)cc1)c1ccc(OC)c(O)c1,2.2 (inactive),0.462,1.46,-2.54 (inactive),1.11 (inactive),1.39 (inactive)
NC(=O)[C@H]1[C@@H]2C(=O)O[C@@H](c3ccccc3)[C@@H](c3ccccc3)N2[C@@H](c2ccc(O)cc2)[C@]12C(=O)Nc1ccc(C#CC3=CCCCC3)cc12,0.875 (inactive),-0.0283,-0.88,-1.08 (inactive),-0.165 (inactive),-0.348 (inactive)
CN(C)C(=O)[C@@]1(Cc2ccccc2N=[N+]=[N-])N=C(c2ccc(OCCCO)cc2)O[C@H]1c1ccccc1,1.47 (inactive),0.821,-2.19,-4.9 (inactive),-0.279 (inactive),-0.303 (inactive)
C=C(CCCC)/C(=C/C[C@H](OC(C)=O)c1ccc(OCCO)cc1)c1cc(C(=O)OC)ccc1OC,-0.124 (inactive),0.71,-2.82,-3.64 (inactive),-1.09 (inactive),-1.97 (inactive)
COC(=O)[C@@]1(Cc2ccccc2CN=[N+]=[N-])N=C(c2ccc(OCCCO)cc2)O[C@H]1c1ccccc1,2.54 (inactive),0.766,-2.34,-4.51 (inactive),0.022 (inactive),0.55 (inactive)
CCCCC=C[C@@H](NC(=O)c1ccccc1)c1ccccc1,0.558 (inactive),0.496,-1.47,2.61 (inactive),0.855 (inactive),0.274 (inactive)
CC(C)N1CC=CC23O[C@@H]4/C=C\CCCOC(=O)C4[C@H]2C(=O)N(CCCCCCO)[C@@H]3C1=O (stereo partly drawn),1.15 (inactive),-0.853,-0.064,-5.14 (inactive),-0.765 (inactive),-0.0806 (inactive)
CCCNC(=O)[C@@]1(Sc2ccc(C)cc2)CC(=O)N(C2CCCCC2)[C@@H]1c1ccc(CO)cc1I,0.398 (inactive),0.372,-0.688,-4.72 (inactive),0.493 (inactive),0.252 (inactive)
O=C1NC(=O)C2C1C=CC(C(O)c1ccccn1)N2Nc1ccc(Cl)cc1Cl (stereo not drawn),0.628 (inactive),0.326,0.358,-4.45 (inactive),-0.133 (inactive),-0.18 (inactive)
CC(C)C(CO)N1C(=O)[C@@H]2[C@H]3C(=O)OCC=C[C@H]3OC23C=CCN(C(C)(C)C)C(=O)[C@@H]13 (stereo partly drawn),0.0887 (inactive),0.37,-0.217,-4.25 (inactive),0.337 (inactive),-0.418 (inactive)
CN1C(=O)[C@@]2(Cc3ccccc3)N=C(c3ccc(OCCCO)cc3)O[C@H]2c2ccccc21,1.11 (inactive),0.687,-2.26,-4.01 (inactive),-0.632 (inactive),-0.864 (inactive)
CCOC(=O)C1=CC[C@@H](c2ccccc2)N(S(=O)(=O)c2ccc(C)cc2)[C@H]1c1cccc(OC)c1,-0.285 (inactive),0.291,-2.14,0.892 (inactive),0.238 (inactive),-0.67 (inactive)
C=C/C=C/[C@@H]1C(=C)CN([C@@H](Cc2ccccc2)C(=O)OC)[C@H]1[C@@H](O)Cc1ccccc1,0.661 (inactive),0.58,0.135,-1.8 (inactive),-0.176 (inactive),0.221 (inactive)
CC(=O)NCCCC[C@@H]1NC(=O)[C@H]2C[C@@H](C(=O)NCCCCCNC(=O)CS)[C@@H](c3cccc(OCCO)c3)N2C1=O,4.01 (inactive),0.854,-0.559,-3.69 (inactive),0.276 (inactive),0.591 (inactive)
COCCOC(=O)N1C(=O)[C@@]2(c3cc(C#CCC(C(=O)OC)C(=O)OC)ccc31)[C@H](C(=O)NC[C@H](O)c1ccccc1)[C@H]1C(=O)O[C@H](c3ccccc3)[C@H](c3ccccc3)N1[C@@H]2c1ccc(OCCO)cc1,3.06 (inactive),0.64,-2.28,-0.301 (inactive),0.0558 (inactive),0.176 (inactive)
CCOC(=O)C1=CCC(c2ccccc2)N(S(=O)(=O)c2ccc([N+](=O)[O-])cc2)C1 (stereo not drawn),0.0444 (inactive),-0.165,-0.198,-1.91 (inactive),0.268 (inactive),-0.0449 (inactive)
